Test [1] concerns C33A. Briefly: Primary qHTS to identify gynecologic anti-cancer compounds using libraries of approved drugs and bioactive compounds (AID 1345084). Also: nearly all actives have a fitted effect of over 55% in size. Also: potency is read from the fitted curve at half-maximal effect. The conditions noted are these: Gynecologic cancer cell panel viability, ATPlite luminescence, 48 h; series mostly up to 57.5 µM. In short, it runs like this: (§1)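 Five-concentration response, 48 h; readout is ATP-driven luciferase luminescence.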
Background: Quantitative high-throughput screening tests each substance at several concentrations.

For test [2], the system named is CAOV3. Described as above. The conditions noted are these: Gynecologic cancer cell panel viability, ATPlite luminescence, 48 h; series mostly up to 57.5 µM. In short, it runs like this: as §1
The subject of test [3] is CASKI. The description is as above. The conditions noted are these: Gynecologic cancer cell panel viability, ATPlite luminescence, 48 h; series mostly up to 57.5 µM. The gist of the method: as §1
In test [4] the test system is Es-2. The test is described as above. The conditions noted are these: Gynecologic cancer cell panel viability, ATPlite luminescence, 48 h; series mostly up to 57.5 µM. The gist of the method: as §1
In test [5] the test system is HeLa. Described as above. The following applies: Gynecologic cancer cell panel viability, ATPlite luminescence, 48 h; series mostly up to 57.5 µM. In short, it runs like this:
as §1

The subject of test [6] is Hek293T. The test is described as above. The conditions noted are these: Gynecologic cancer cell panel viability, ATPlite luminescence, 48 h, control line for the selectivity index; series mostly up to 57.5 µM. In short, it runs like this:
as §1
A general note: Cellular ATP, detected with luciferase, serves as a proxy for viable cell number.

The test system of test [7] is JEG-3. The test is described as above. The conditions noted are these: Gynecologic cancer cell panel viability, ATPlite luminescence, 48 h; series mostly up to 57.5 µM. The gist of the method:
as §1

The test system of test [8] is OV90. The description is as above. The conditions noted are these: Gynecologic cancer cell panel viability, ATPlite luminescence, 48 h; series mostly up to 57.5 µM. In short, it runs like this:
as §1

The subject of test [9] is PA-1. Described as above. The conditions noted are these: Gynecologic cancer cell panel viability, ATPlite luminescence, 48 h; series mostly up to 57.5 µM. The gist of the method:
as §1

For test [10], the system named is SKOV3. The test is described as above. The conditions noted are these: Gynecologic cancer cell panel viability, ATPlite luminescence, 48 h; series mostly up to 57.5 µM. In short, it runs like this:
as §1

For test [11], the system named is Tov-21-G. The test is described as above. The conditions noted are these: Gynecologic cancer cell panel viability, ATPlite luminescence, 48 h; series mostly up to 57.5 µM. In short, it runs like this:
as §1

For test [12], the system named is Tov112D. The description is as above. The conditions noted are these: Gynecologic cancer cell panel viability, ATPlite luminescence, 48 h; series mostly up to 57.5 µM. In short, it runs like this:
as §1

Test [13] relates to UISO. Briefly: qHTS assay to identify novel small-molecules to repurpose for Merkel cell carcinoma treatment (AID 1296009). Also: nearly all actives have a fitted effect of over 60% in size. The conditions noted are these: MCC and control cell lines, CellTiter-Glo viability, 72 h; series mostly up to 46 µM. In short, it runs like this:
(§2)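 Cell viability measured by CellTiter-Glo following 72 hr compound treatment at 37 degree celsius, with NPC and MIPE libraries tested in 8- and 11-point concentration series.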

The subject of test [14] is WaGa. The test is described as above. The conditions noted are these: MCC and control cell lines, CellTiter-Glo viability, 72 h; series mostly up to 46 µM. In short, it runs like this:
as §2

Records with an inconclusive call do not appear. A number with no mark means an inactive call. The source made the active and inactive calls. Calls follow the shape of the dose curve; as a rule, active = well fitted curve in the direction sought with a large enough effect; inconclusive = small, poorly fitted or top-dose-only effect, or another doubt; inactive = no such curve, though single readings can be large; an effect the other way counts as inactive or inconclusive.
% is scaled to controls: 0 for no effect and ±100 for the full control effect.

For `C[C@@H]1O[C@@H](O[C@H]2[C@H](OC(=O)[C@]34CCC(C)(C)C[C@H]3C3=CCC5[C@@]6(C)CC[C@H](O[C@@H]7O[C@H](C(=O)O)[C@@H](O)[C@H](O)[C@H]7O[C@@H]7O[C@H](CO)[C@H](O)[C@H](O)[C@H]7O)[C@@](C)(C=O)C6CC[C@@]5(C)[C@]3(C)C[C@H]4O)O[C@H](C)[C@H](O[C@@H]3O[C@H](C)[C@H](O)[C@H](O)[C@H]3O)[C@@H]2O)[C@H](O)[C@H](O)[C@H]1O[C@@H]1OC[C@@H](O)[C@H](O[C@@H]2O[C@H](CO)[C@@H](O)[C@H](O)[C@H]2O)[C@H]1O` (stereo partly drawn), the activity change, negative = cytotoxicity in test [1] is 29.4% [at 6.55 µM]; in test [2], 2.56% [at 6.55 µM]; in [3], 4.26% [at 6.55 µM]; in test [4], 0.809% [at 6.55 µM]; in test [5] it was 3.75% [at 6.55 µM]; in test [6], 8.68% [at 6.55 µM]. The values for the activity change, negative = cytotoxicity in test [7] and in test [8] were -1.59% [at 6.55 µM] and -26.3% [at 6.55 µM], respectively.

On to `CC12CCC(OC3OC(CO)C(O)C(OC4OC(CO)C(O)C(O)C4O)C3O)CC1CCC1C2CCC2(C)/C(=C3/COC(=O)C3)CCC12O` (stereo not drawn), for which the Potency entry in test [1], in [2], in [3], in test [4], in test [5] and in test [6] was “inactive” in each case. For the same molecule, the Potency result in [7], in [8], in test [9], in test [10] and in test [11] was “inactive” in each case.

As to `CCC(Nc1ncnc2nc[nH]c12)c1nc2cccc(F)c2c(=O)n1-c1ccccc1` (stereo not drawn), the Potency result in [1], in test [2], in test [3], in [4], in test [5] and in [6] was “inactive” each time. In addition, the Potency result in [7], in [8], in [9], in test [10], in [11] and in [12] was “inactive” in each case.

On to `COC(=O)c1ccccc1O[C@@H]1O[C@H](CO)[C@@H](O)[C@H](O)[C@H]1O[C@@H]1O[C@@H](C)[C@H](O)[C@@H](O)[C@H]1O`, for which the Potency result in [1], in test [2], in test [3], in test [4], in test [5] and in test [6] was “inactive” throughout. Besides, the Potency result in test [7], in [8], in test [9], in test [10], in test [11] and in test [12] was “inactive” throughout.

In the case of `C=C[C@H]1CN2CC[C@H]1C[C@@H]2C(O)c1ccnc2ccc(OC)cc12` (stereo partly drawn), the Potency entry in [1], in test [2], in test [3], in test [4], in [5] and in test [6] was “inactive” each time. Further, the Potency entry in test [7], in test [8], in [9], in [10], in test [11] and in test [12] was “inactive” in each case.

As to `CC(O)CCC1C(CO[C@@H]2O[C@H](CO)[C@@H](O)[C@H](O)[C@H]2O)CC(O)CC1(C)C` (stereo partly drawn), the Potency result in [1], in test [2], in test [3], in [4], in [5] and in test [6] was “inactive” each time. In addition, the Potency result in test [7], in [8], in test [9], in test [10], in [11] and in test [12] was “inactive” throughout.

As for `CC(O)CO[C@@H]1O[C@H](CO)[C@@H](O)[C@H](O)[C@H]1O` (stereo partly drawn), the Potency result in test [1], in test [2], in test [3], in test [4], in test [5] and in test [6] was “inactive” each time. Also, the Potency result in test [7], in [8], in test [9], in test [10], in [11] and in [12] was “inactive” throughout.

As for `CCC(C(=O)O)c1ccc(N2Cc3ccccc3C2=O)cc1` (stereo not drawn), the Potency result in test [13], in test [14], in [1], in test [2], in test [3] and in test [4] was “inactive” in each case. Further, the Potency result in test [5], in test [6], in test [7], in [9], in test [10] and in test [11] was “inactive” each time. Moreover, the Potency entry in [12] is “inactive”.

For the molecule `COc1c/c(=C2\C=c3ccccc3=N2)[nH]/c1=C\c1[nH]c(C)cc1C`, the Potency in test [1] was 1.41 µM (active); in test [2], 10 µM (active); in [3], 12.6 µM (active); in test [4] it was 2.51 µM (active); in test [5] it was 10 µM (active); in [6], 6.31 µM (active). Moreover, the Potency is 7.94 µM (active) in test [7]; 2.24 µM (active) in test [8]; 2 µM (active) in [9]; 10 µM (active) in test [10]; 14.1 µM (active) in [11]; 3.55 µM (active) in test [12].

`C=C[C@@H]1[C@H](O[C@@H]2O[C@H](CO)[C@@H](O)[C@H](O)[C@H]2O)OC=C(C(=O)O)[C@H]1CCOC(=O)/C=C/c1ccc(O)c(O)c1`: the Potency entry in test [1], in [2], in test [3], in [4], in test [5] and in [6] was “inactive” each time. For the same molecule, the Potency result in [7], in test [8], in test [9], in test [10], in test [11] and in test [12] was “inactive” in each case.

With `O=C(O)c1cccc(S(=O)(=O)N2CCc3ccccc3C2)c1`, the Potency entry in [1], in test [2], in test [3], in [4], in test [5] and in test [6] was “inactive” throughout. Besides, the Potency entry in test [7], in [8], in test [9], in [10], in [11] and in test [12] was “inactive” each time.

Consider `COC(=O)[C@@]1(c2ccc(C)cc2)C[C@H]1CN1CCC(O)(c2ccccc2)CC1`, for which the Potency result in [1], in [2], in test [3], in test [4], in test [5] and in test [6] was “inactive” in each case. Moreover, the Potency entry in [7], in test [8], in test [9], in test [10], in test [11] and in test [12] was “inactive” each time.

Turning to `C=CC1(C)C=C2C(=O)OC(=O)C3=C(CCCC3(C)C)C2(O)CC1` (stereo not drawn), the Potency entry in test [1], in test [2], in [3], in test [4], in test [5] and in test [6] was “inactive” in each case. The Potency result in test [7], in test [8], in [9], in test [10], in test [11] and in test [12] was “inactive” in each case.

Regarding `CC1CCCCN1S(=O)(=O)c1ccc(N2CCCC2=O)cc1` (stereo not drawn), the Potency entry in [1], in test [2], in test [3], in [4], in [5] and in test [6] was “inactive” throughout. Also, the Potency entry in test [7], in test [8], in test [9], in test [10], in test [11] and in [12] was “inactive” each time.

For the molecule `COc1ccc(C2COc3cc(O)ccc3C2)c(O)c1` (stereo not drawn), the Potency result in test [1], in test [2], in test [3], in test [4], in [5] and in [6] was “inactive” throughout. In addition, the Potency result in [7], in test [8], in test [9], in test [10], in test [11] and in test [12] was “inactive” in each case.

Take `O=C1NC(Cc2c[nH]c3ccccc23)C(=O)NC1Cc1c[nH]c2ccccc12` (stereo not drawn): the Potency result in test [1], in [2], in test [3], in test [4], in test [5] and in test [6] was “inactive” throughout. The Potency entry in test [7], in [8], in test [9], in test [10], in test [11] and in test [12] was “inactive” in each case.
